Where “and” joins values, the source holds several entries; their conditions need not be identical. Equal entries are not always repeated. A structure can be active in one record and inactive in another. Calls of active or inactive are those of the source.
How the values were obtained:
[1] = binders of probe aFSTL3 on microarray, primary screen, stem cell growth factor project, biochemical, small-molecule microarray, fluorescence 635/667 (AID 1064); settings: higher = more signal;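 further: measures binding of the biotinylated anti-FSTL3 antibody to printed compounds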
[2] = binders from COS7 lysate, DM2A8 probe, primary screen, torsin A project, cell lysate, small-molecule microarray, fluorescence 635/667 (AID 1065); settings: higher = more signal, COS7 lysate expressing mutant human TOR1A
[3] = binders of probe aFGF2 on microarray, primary screen, stem cell growth factor project, biochemical, small-molecule microarray, fluorescence 635/667 (AID 1067); settings: higher = more signal;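 further: measures binding of biotinylated aFGF2 protein to printed compounds on slides; z-score merges feature fluorescence and signal-to-noise across triplicate slides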
[4] = binders of probe aFGF10 on microarray, primary screen, stem cell growth factor project, biochemical, small-molecule microarray, fluorescence 635/667 (AID 1071); settings: higher = more signal;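 further: score merges 667 nm spot intensity and signal to noise from triplicate slides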
[5] = molecular target: Neurogenic locus notch homolog protein 2 (Homo sapiens) (UniProt Q04721); assay: Notch2 binders on small-molecule microarrays, primary screen, biochemical, small-molecule microarray, 635 nm fluorescence, stem cell growth factors (AID 1073); settings: Notch2 binding, higher = more signal
Chain of Neurogenic locus notch homolog protein 2 (Homo sapiens) (Q04721 whole entry, looked up, canonical isoform): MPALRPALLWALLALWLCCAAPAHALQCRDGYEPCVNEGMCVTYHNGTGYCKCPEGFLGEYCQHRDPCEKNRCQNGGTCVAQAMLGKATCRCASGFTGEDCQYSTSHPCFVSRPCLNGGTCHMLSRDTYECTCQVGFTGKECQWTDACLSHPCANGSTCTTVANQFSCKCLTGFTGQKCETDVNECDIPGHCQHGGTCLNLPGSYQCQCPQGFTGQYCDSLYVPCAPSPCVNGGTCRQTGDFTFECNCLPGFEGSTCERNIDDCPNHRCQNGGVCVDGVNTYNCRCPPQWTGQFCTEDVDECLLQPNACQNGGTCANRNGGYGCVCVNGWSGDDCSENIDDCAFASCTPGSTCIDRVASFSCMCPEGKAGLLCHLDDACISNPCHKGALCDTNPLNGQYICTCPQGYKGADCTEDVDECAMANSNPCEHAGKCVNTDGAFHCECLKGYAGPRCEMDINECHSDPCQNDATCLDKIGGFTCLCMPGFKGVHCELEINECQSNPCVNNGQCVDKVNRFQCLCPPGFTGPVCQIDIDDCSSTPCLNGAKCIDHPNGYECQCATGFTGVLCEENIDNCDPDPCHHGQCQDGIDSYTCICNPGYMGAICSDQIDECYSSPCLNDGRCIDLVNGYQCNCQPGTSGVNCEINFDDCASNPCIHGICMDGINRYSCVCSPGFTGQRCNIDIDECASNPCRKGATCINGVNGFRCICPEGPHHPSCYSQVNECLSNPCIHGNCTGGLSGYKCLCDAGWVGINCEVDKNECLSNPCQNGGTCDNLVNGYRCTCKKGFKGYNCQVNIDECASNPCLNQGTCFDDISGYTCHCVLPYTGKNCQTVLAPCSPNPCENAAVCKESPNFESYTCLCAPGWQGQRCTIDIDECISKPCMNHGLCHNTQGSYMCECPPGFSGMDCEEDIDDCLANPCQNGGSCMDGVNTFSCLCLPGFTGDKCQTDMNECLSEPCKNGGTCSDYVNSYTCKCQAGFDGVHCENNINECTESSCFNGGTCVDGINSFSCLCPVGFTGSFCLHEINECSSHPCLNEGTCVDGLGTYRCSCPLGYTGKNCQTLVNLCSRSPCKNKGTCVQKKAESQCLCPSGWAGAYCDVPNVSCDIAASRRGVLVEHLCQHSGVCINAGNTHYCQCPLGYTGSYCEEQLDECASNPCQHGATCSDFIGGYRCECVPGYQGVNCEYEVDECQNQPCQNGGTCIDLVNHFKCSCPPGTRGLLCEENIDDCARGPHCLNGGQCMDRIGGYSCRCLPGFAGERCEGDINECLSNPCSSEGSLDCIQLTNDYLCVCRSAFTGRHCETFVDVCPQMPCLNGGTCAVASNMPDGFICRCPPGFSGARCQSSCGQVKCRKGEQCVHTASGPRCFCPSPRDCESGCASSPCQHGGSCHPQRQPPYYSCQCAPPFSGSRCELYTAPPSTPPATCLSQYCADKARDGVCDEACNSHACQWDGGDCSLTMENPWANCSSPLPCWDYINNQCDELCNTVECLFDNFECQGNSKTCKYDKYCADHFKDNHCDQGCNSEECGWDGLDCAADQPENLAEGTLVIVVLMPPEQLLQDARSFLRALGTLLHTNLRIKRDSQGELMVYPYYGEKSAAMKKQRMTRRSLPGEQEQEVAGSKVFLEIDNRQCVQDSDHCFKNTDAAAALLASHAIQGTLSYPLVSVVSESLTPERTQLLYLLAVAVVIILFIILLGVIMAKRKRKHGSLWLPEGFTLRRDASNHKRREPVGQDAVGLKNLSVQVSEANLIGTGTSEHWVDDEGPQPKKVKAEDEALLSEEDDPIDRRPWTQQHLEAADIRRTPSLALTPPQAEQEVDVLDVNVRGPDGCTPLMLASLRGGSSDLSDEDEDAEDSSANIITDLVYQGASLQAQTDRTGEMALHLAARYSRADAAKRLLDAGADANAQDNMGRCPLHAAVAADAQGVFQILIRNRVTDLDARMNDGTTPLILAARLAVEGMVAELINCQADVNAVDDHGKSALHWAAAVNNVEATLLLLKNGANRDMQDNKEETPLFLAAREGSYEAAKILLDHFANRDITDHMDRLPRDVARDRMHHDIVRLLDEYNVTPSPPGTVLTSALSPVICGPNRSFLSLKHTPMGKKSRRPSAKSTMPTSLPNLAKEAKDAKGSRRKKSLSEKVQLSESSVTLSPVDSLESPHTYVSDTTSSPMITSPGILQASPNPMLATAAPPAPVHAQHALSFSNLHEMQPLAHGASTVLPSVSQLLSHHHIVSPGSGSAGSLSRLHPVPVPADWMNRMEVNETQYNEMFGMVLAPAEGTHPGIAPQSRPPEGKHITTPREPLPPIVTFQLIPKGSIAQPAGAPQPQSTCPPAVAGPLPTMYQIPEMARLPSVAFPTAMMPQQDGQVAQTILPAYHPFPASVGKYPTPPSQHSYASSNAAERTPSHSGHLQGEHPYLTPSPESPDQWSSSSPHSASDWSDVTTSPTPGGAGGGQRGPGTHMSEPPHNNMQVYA

[6] = molecular target: Pro-neuregulin-1, membrane-bound isoform (Homo sapiens) (UniProt Q02297); assay: NRG1 binders on small-molecule microarrays, primary screen, psychiatric disease protein project, biochemical, small-molecule microarray, fluorescence 635/667 (AID 1075); settings: NRG1 binding, 635 nm fluorescence, higher = more signal;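 further: score combines 667 nm spot fluorescence with signal to noise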
[7] = test system: Neuregulin-1 EGF-like domain; assay: binders of neuregulin-1 EGF-like domain, primary screen, biochemical, small-molecule microarray, 635 nm fluorescence (AID 1081); settings: small-molecule microarray binding, higher = more signal;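 further: binding of the protein to compounds printed on small-molecule microarray slides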
[8] = FRG1 promoter luciferase signal modulators, primary screen, FRG1 inhibition for FSHD, cell-based, C2C12 myotubes, firefly/Renilla luciferase, luminescence (AID 1084); settings: higher = more signal, called active from +8 up or from −8 down
[9] = binders of probe aFST on microarray, primary screen, stem cell growth factor project, biochemical, small-molecule microarray, fluorescence 635/667 (AID 1086); settings: higher = more signal;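 further: score merges 667 nm fluorescence with signal-to-noise of each printed compound spot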
[10] = binders of probe aHhip on microarray, primary screen, stem cell growth factor project, biochemical, small-molecule microarray, fluorescence 635/667 (AID 1087); settings: higher = more signal;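 further: score merges spot fluorescence at 667nm with spot signal to noise ratio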
[11] = test system: PRMT1 (protein arginine N-methyltransferase 1); assay: PRMT1 binders on small-molecule microarrays, primary screen, biochemical, small-molecule microarray, 635 nm fluorescence (AID 1088); settings: small-molecule microarray binding, higher = more signal;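 further: binding of Prmt1 protein to compounds spotted on small-molecule microarray slides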
[12] = yeast growth modulation, basal conditions, primary screen, YJM789 clinical isolate, OD600, 24 h (AID 1089);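 further: growth of clinical yeast isolate S. cerevisiae YJM 789 seeded 1000 cells per well; test concentration not given here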; settings: S. cerevisiae YJM789 growth, higher = more signal, called active from +8 up or from −8 down
[13] = fission yeast growth modulation, primary screen, strain 972, OD600, 24 h, no modulator (AID 1090);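 further: basal condition with compound alone and no growth modifier present; test concentration not given here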; settings: S. pombe 972 growth, higher = more signal, called active from +8 up or from −8 down
[14] = S. cerevisiae growth modulation with rapamycin, primary screen, strain BY4716, OD600, 96 h (AID 1091); settings: higher = more signal, called active from +8 up or from −8 down; further: test concentration not given here
[15] = molecular target: Torsin-1A-interacting protein 2 (Homo sapiens) (UniProt Q8NFQ8); assay: LULL1 binders on small-molecule microarray, primary screen, cell lysate, human LULL1 lysate, 635/667 nm fluorescence (AID 1092); settings: hLULL1 lysate binding, 635 nm fluorescence, higher = more signal;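 further: probe is lysate of COS7 cells overexpressing human LULL1; score merges per-feature 667 nm fluorescence with signal-to-noise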
[16] = E. coli growth modulation, two-sided OD650, primary screen, E. coli filamentation project, strain DRC41, 24 h (AID 1093); settings: OD650, 24 h, higher = more signal, called active from +8 up or from −8 down;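 further: MC1000 strain lacking acrAB efflux and sulA so SOS filamentation is blocked; test concentration not given here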
[17] = small-molecule microarray binders of probe aLefty2, primary screen, biochemical, biotinylated probe, 635/667 nm fluorescence (AID 1094); settings: higher = more signal;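 further: score merges spot fluorescence near 667 nm with spot signal-to-noise ratio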
[18] = test system: Noggin (protein binding on small-molecule microarray); assay: Noggin binders on small-molecule microarray, primary screen, biochemical, 635/667 nm fluorescence (AID 1095); settings: 635 nm fluorescence, higher = more signal;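 further: score merges 667 nm feature fluorescence with signal to noise over triplicate slides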
[19] = molecular target: Neurogenic locus notch homolog protein 3 (Homo sapiens) (UniProt Q9UM47); assay: NOTCH3 binders on small-molecule microarray, primary screen, biochemical, 635/667 nm fluorescence (AID 1096); settings: NOTCH3 binding, 635 nm fluorescence, higher = more signal
Chain of Neurogenic locus notch homolog protein 3 (Homo sapiens) (Q9UM47 whole entry, looked up): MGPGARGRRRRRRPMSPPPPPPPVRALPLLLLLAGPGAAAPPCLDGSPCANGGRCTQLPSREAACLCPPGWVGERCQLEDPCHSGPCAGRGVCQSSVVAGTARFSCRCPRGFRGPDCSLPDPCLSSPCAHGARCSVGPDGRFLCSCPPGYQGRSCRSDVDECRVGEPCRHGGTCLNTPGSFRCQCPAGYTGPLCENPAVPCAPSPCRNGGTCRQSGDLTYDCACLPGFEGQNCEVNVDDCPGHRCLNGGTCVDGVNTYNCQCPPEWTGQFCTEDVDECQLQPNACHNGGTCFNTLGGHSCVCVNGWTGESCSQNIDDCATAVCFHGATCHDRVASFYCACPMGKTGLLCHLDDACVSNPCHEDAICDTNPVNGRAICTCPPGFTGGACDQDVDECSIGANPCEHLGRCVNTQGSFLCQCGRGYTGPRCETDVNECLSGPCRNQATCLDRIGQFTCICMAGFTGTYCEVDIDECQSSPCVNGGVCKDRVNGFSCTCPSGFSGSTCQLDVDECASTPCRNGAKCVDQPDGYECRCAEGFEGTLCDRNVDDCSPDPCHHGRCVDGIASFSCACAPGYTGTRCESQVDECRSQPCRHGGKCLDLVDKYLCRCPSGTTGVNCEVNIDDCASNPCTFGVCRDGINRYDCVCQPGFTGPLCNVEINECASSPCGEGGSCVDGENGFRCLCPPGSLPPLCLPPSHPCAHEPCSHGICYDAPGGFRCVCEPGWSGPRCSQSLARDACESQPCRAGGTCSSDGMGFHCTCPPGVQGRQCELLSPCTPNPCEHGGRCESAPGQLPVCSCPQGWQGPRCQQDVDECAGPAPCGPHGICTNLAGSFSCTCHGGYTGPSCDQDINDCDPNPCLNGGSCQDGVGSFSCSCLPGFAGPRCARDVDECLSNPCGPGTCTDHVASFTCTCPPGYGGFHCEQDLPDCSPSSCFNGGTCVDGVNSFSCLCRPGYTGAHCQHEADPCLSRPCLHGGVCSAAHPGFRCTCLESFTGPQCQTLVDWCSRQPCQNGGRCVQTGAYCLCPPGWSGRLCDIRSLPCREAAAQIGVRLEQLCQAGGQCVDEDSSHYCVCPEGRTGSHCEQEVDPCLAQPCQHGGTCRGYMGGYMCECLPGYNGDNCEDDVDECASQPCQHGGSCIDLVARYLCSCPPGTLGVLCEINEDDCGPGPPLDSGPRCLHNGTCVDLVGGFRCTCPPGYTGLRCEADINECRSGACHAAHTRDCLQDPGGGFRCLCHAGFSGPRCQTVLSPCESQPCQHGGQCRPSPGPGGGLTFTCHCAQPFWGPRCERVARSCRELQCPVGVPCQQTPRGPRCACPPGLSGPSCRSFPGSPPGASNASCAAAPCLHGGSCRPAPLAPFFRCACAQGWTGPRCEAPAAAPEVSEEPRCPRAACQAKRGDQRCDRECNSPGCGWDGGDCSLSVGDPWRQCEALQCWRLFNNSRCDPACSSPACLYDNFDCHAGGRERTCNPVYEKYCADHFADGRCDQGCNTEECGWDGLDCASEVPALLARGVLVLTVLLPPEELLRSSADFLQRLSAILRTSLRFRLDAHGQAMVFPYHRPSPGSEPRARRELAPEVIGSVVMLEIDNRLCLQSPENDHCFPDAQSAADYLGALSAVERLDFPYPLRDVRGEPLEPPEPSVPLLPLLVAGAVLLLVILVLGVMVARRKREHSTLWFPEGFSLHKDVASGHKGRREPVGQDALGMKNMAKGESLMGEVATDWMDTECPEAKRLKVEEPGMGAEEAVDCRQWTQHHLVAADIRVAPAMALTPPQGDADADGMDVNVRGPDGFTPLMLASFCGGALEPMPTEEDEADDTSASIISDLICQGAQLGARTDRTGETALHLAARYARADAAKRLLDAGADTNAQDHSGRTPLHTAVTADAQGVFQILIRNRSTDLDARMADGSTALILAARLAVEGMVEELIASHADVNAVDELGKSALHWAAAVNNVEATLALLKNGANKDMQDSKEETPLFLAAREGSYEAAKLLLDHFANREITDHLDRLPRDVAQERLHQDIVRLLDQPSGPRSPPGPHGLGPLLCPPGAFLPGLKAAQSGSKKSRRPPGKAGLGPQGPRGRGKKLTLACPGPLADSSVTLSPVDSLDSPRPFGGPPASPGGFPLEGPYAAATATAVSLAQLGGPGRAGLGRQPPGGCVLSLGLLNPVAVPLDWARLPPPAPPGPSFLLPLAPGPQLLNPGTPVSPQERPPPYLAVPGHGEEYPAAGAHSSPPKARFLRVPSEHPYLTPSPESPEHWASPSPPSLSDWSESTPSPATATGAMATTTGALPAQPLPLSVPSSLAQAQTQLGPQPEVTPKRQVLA

[20] = small-molecule microarray binders of probe aEGFR, primary screen, biochemical, biotinylated probe, 635/667 nm fluorescence (AID 1097); settings: higher = more signal;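 further: probe is a biotinylated anti-EGFR antibody binding compounds printed on slides; score combines fluorescence near 667 nm and signal to noise of each spot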

| SMILES | composite z-score [1] | composite z-score [2] | composite z-score [3] | composite z-score [4] | composite z-score [5] | composite z-score [6] | composite z-score [7] | z-score [8] | composite z-score [9] | composite z-score [10] | composite z-score [11] | z-score [12] | z-score [13] | z-score [14] | composite z-score [15] | z-score [16] | composite z-score [17] | composite z-score [18] | composite z-score [19] | composite z-score [20] |
| --- | --- | --- | --- | --- | --- | --- | --- | --- | --- | --- | --- | --- | --- | --- | --- | --- | --- | --- | --- | --- |
| C=C[C@H](C)[C@H](O)c1ccc(O)c2ccccc12 | 0.101 and 0.398 | 0.848 and -0.282 | -0.144 and -0.0541 | -0.737 and -0.0937 | -1.43 and -0.16 | -0.532 and -0.889 | 0.316 and -0.53 | -0.891 (inactive) and -0.971 (inactive) | -1.03 and -0.735 | -0.12 and -0.0994 | -0.0037 and -0.738 | -3.96 (inactive) and -3.22 (inactive) | -10.7 (active) and -6.18 (inactive) | 4.04 (inactive) and 4.01 (inactive) | 0.48 and 0.622 | 1.84 (inactive) and 1.81 (inactive) | -0.274 and -0.168 | -0.431 and -0.211 | -0.283 and -0.073 | -0.275 and -0.203 |
| CO[C@H]1COC(=O)CC=C[C@H](C)[C@H](OC)COC(=O)[C@@H](C)COC(=O)CC=C[C@@H]1C | -0.62 and -0.66 | 0.767 and 1.26 | -0.14 and -0.143 | -0.0016 and 0.149 | -0.178 and 0.182 | -0.73 and -0.518 | -0.104 and 0.0825 | -0.407 (inactive) and -1.3 (inactive) | -0.0446 and -0.0435 | -0.261 and -0.0645 | 0.65 and 1.07 | -0.23 (inactive) and -0.132 (inactive) | -0.121 (inactive) and -1.49 (inactive) | -0.324 (inactive) and -0.586 (inactive) | -0.0624 and -0.0356 | 0.432 (inactive) and 0.839 (inactive) | -0.177 and -0.239 | 0.74 and 1.2 | 0.327 and 0.287 | -0.143 and -0.103 |
| COC(=O)C1=C(C)N(Cc2ccccc2)[C@]23O[C@](C(=O)OC)(C(=O)N2[C@@H]1c1ccccc1)[C@H]1CCCC(=O)[C@H]13 | 0.0353 and -0.148 | 0.383 and 1.06 | -0.0333 and -0.0507 | 0.513 and 0.359 | 1.15 and 0.327 | 1.21 and -0.23 | 0.636 and -0.133 | -1.02 (inactive) and 0.357 (inactive) | 0.395 and 0.0869 | 0.186 and -0.236 | -0.0081 and 0.249 | 0.563 (inactive) and 0.21 (inactive) | -1.79 (inactive) and -1.07 (inactive) | -1.95 (inactive) and -0.557 (inactive) | 0.164 and -0.142 | 0.302 (inactive) and -0.824 (inactive) | -0.102 and -0.132 | 0.0709 and 0.413 | 0.31 and 0.604 | 0.173 and -0.0497 |
| CCN1C(=O)[C@H]2[C@H]3[C@H](O)[C@H](O)CC(=NOC[C@@H](O)COCc4ccco4)[C@@H]3CC[C@H]2C1=O | -0.841 and -0.446 | 2.37 and 0.0438 | -0.235 and -0.132 | -0.507 and 0.352 | -0.413 and -0.498 | -0.538 and -0.26 | 0.837 and 1.12 | 0.235 (inactive) and 0.417 (inactive) | -0.104 and -0.45 | -0.0645 and 0.154 | 1.4 and 0.727 | 0.686 (inactive) and 0.102 (inactive) | 0.315 (inactive) and 0.174 (inactive) | 1.29 (inactive) and 0.945 (inactive) | -1.03 and 0.493 | 0.0584 (inactive) and -1.13 (inactive) | -0.266 and -0.44 | 0.445 and -0.121 | -0.365 and -0.32 | 0.0747 and -0.0413 |
| CC(CO)N1C(=O)[C@@H]2C3C(=O)OCCC=C[C@H]3OC23C=CCN(Cn2nnc4ccccc42)C(=O)[C@@H]13 (stereo not given in full) | 0.634 and 0.0762 | -1.37 and 0.709 | -0.187 and -0.0234 | 0.0583 and 0.509 | -1.7 and -0.0585 | 1.32 and 1.91 | 1.5 and 1.48 | -0.191 (inactive) and 0.519 (inactive) | -0.545 and -0.255 | -0.137 and -0.228 | -0.414 and 0.262 | 1.52 (inactive) and -1.09 (inactive) | 0.102 (inactive) and -0.115 (inactive) | 0.73 (inactive) and -0.0895 (inactive) | 0.145 and 3.01 | 0.775 (inactive) and -0.175 (inactive) | -0.223 and -0.0882 | -1.78 and 0.0711 | -0.391 and 0.347 | -0.203 and -0.0828 |
| C[N+](C)(C)CCCCNC(=O)[C@H]1C[C@H]2C(=O)N[C@@H](CCCC[N+](C)(C)C)C(=O)N2[C@H]1c1ccc(O)cc1 | -0.589 and -0.197 | 2 and 1.03 | -0.051 and -0.216 | 0.889 and 0.379 | 0.443 and -0.234 | 0.289 and -0.641 | 1.38 and 0.394 | 0.717 (inactive) and 0.376 (inactive) | -0.142 and 0.287 | 0.21 and -0.134 | 1.54 and 1.55 | 0.877 (inactive) and -0.0113 (inactive) | 0.565 (inactive) and 0.352 (inactive) | -1.16 (inactive) and -1.35 (inactive) | -0.296 and -0.656 | -0.118 (inactive) and 0.0161 (inactive) | -0.171 and -0.214 | 1.73 and 1.84 | 0.97 and 0.969 | 0.0338 and -0.127 |
| C=CCN(CCCCC)C(=O)C1N(CCCCCCO)C(=O)C2C(C(=O)O)C3C=CC21O3 (stereo not given) | 1.25 and 0.679 | -0.833 and -1.2 | -0.2 and -0.248 | -1.43 and -1.82 | -2.1 and -1.82 | -0.54 and 0.234 | 1.07 and 1.32 | -0.0502 (inactive) and -0.095 (inactive) | -0.855 and -1.02 | -0.331 and -0.287 | 0.19 and -0.725 | -0.657 (inactive) and -0.677 (inactive) | -0.849 (inactive) and -0.744 (inactive) | -0.44 (inactive) and -0.767 (inactive) | 0.565 and 1.97 | -0.617 (inactive) and -0.541 (inactive) | -0.126 and -0.0198 | -2.33 and -1.76 | -0.968 and -0.32 | -0.322 and -0.32 |
| C=CCN(CCCCC)C(=O)C1N(C(C)(C)CO)C(=O)C2C(C(=O)O)C3C=CC21O3 (stereo not given) | 0.215 and 0.754 | -0.806 and -0.866 | -0.223 and -0.193 | -1.26 and -2.17 | -1.64 and -2.02 | -0.729 and 1.18 | -0.369 and -0.726 | 0.521 (inactive) and 1.02 (inactive) | -2.01 and -0.558 | -0.261 and 0.0274 | -1.11 and -1.37 | -0.447 (inactive) and -1.11 (inactive) | -0.342 (inactive) and -0.0005 (inactive) | -0.402 (inactive) and -0.177 (inactive) | -1.82 and -1.59 | -0.373 (inactive) and -0.262 (inactive) | -0.202 and -0.159 | -2.03 and -1.91 | -1.09 and -0.779 | -0.258 and -0.301 |
